Screening data from PubChem.
Six1-Eya2 blk = inhibitors of human Six1/Eya2 interaction | Q15475+O00167 | AlphaScreen GST-Six1/His-Eya2 binding, biochemical; active compounds read low | activity change, % (test concentration not listed) | 360,000 tested, 0.56% active | AID 651725; in the data active = activity change below about -65%; inconclusive = mostly about -30% to -63%; note: % is set by controls: 0 for no effect and ±100 for the full control effect
Target sequence (O00167 whole entry, looked up): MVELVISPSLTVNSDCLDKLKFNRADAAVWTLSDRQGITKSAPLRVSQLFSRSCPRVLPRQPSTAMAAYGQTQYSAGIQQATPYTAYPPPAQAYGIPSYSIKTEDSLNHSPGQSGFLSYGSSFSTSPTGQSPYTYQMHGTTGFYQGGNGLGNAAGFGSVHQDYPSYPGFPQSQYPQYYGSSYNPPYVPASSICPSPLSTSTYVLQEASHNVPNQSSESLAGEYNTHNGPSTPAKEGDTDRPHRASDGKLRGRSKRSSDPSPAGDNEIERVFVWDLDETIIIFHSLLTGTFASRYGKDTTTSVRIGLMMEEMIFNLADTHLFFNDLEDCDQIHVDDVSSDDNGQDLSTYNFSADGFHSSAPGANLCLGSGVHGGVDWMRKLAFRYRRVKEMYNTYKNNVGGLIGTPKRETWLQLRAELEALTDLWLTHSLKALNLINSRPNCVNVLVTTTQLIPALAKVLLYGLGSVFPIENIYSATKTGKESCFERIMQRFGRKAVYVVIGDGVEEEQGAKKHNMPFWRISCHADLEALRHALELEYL
Target sequence (Q15475 whole entry, looked up): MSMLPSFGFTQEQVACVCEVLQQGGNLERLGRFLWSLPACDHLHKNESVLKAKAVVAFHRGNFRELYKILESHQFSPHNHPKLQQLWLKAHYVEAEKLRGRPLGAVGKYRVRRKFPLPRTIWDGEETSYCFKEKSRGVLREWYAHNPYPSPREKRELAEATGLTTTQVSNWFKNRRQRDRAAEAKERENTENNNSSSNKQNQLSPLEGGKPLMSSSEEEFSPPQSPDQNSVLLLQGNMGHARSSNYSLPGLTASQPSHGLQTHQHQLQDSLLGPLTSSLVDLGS
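AlphaScreen with GST-Six1 and His-Eya2 (5X mix: 250 nM and 500 nM), glutathione donor and nickel acceptor beads; buffer 50 mM Tris pH 8.0, 300 mM NaCl, 1 mM TCEP; 1 h at 37 C in the dark.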
HepG2 viability = HepG2 cytotoxicity, counter-screen for TGF-b inhibitors; 410,000 tested, 0.76% active; Potency, µM (titrated, usually from 46.1 µM), for inactives: at the top dose activity change, negative = cytotoxicity, actives largely listed as cytotoxic; HepG2 CAGA-GFP viability, ATP luminescence, 18 h; note: potency is the fitted concentration of half-maximal effect
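HepG2 CAGA-GFP cells (1000/well, DMEM with 1% FBS) received compound, then TGF-beta at 500 pg/mL final, and were incubated 18 hours at 37 degrees C. Viability was read by CellTiter-Glo luminescence. Media-only wells were set as complete cell-killing and DMSO as no toxicity.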
CtBP-E1A blk = CtBP/E1A binding inhibition; AlphaScreen GST-E1A/His-CtBP binding, 1536-well; active compounds read low; activity change, % (test concentration not listed); 340,000 tested, 0.49% active; in the data active = activity change below about -65%; inconclusive = mostly about -30% to -63%; note: % is set by controls: 0 for no effect and ±100 for the full control effect
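Steps: dispense buffer (Tris pH 8.0, NaCl 300 mM, TCEP 1 mM, BSA, Tween 20); add 5X protein mix (GST-E1A, His-CtBP, 125 nM each); pin 23 nL compound; 2 h at 37 °C, dark; add 5X beads (50 ug/mL); 1 h; read.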
TGFb SMAD3 inh = inhibitors of TGF-b signaling; HepG2 CAGA-GFP TGF-b/SMAD3 reporter, GFP fluorescence, 18 h; TGF-beta stimulated, 500 pg/mL final; Potency, µM (doses to about 46.1 µM), inactives show at the top dose activity, negative = inhibition, actives largely listed as inhibitors; 410,000 tested, 1.2% active; AID 588855; note: potency is the fitted concentration of half-maximal effect; % is set by controls: 0 for no effect and ±100 for the full control effect; nearly all actives have a fitted effect of over 65% in size
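TGF-beta reporter screen: HEPG2 CAGA-GFP, 1% FBS, 500 pg/mL TGF-beta final, 18 h; per-cell GFP summed per well; curves fitted and categorized by class.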
S2 tox = cell viability loss in ATXN counter-screen. S2 cells (HEK-293 line with an ATXN2-luciferase reporter) viability, CellTiter-Fluor protease fluorescence, 24 h. Potency, µM (top dose mostly 56.7 µM), usual class: cytotoxic. 400,000 tested, 0.49% active. AID 651635; note: potency is the fitted concentration of half-maximal effect; nearly all actives have a fitted effect of over 40% in size
ATXN2 expr inh = inhibitors of ATXN2 expression | HEK-293 ATXN2-luciferase reporter, luminescence, 24 h | Potency, µM (doses to about 57 µM), inactives show at the highest dose activity change, negative = inhibition, usual class: inhibitors | 360,000 tested, 0.72% active | AID 1745845; note: potency is the fitted concentration of half-maximal effect; % is set by controls: 0 for no effect and ±100 for the full control effect; nearly all actives have a fitted effect of over 55% in size
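qHTS (up to 57 uM final) was run with 24 h compound exposure of reporter cells at 37 °C. Each well was multiplexed: SteadyGlo luminescence measured ATXN2-luciferase expression after a fluorogenic Gly-Phe-AFC viability readout (25 uM final).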
* marks the source's active call; other numbers are inactive results; i = inactive; ? = inconclusive; · = no result shown. Compounds with a hit are over-represented: about 2.8% of the library has one in this group of screens. Unless noted, calls come from the whole dose curve; as a rule, active = well fitted curve in the direction sought with a large enough effect; inconclusive = small, poorly fitted or top-dose-only effect, or another doubt; inactive = no such curve, though single readings can be large; an effect the other way counts as inactive or inconclusive.

SMILES	Six1-Eya2 blk	HepG2 viability	CtBP-E1A blk	TGFb SMAD3 inh	S2 tox	ATXN2 expr inh
Cc1ccc(-c2nc(N=Nc3ccc(O)cc3)n[nH]2)cc1	-12	-40%	-7	?	?	0%
C/C(CC1CC(C)(C)OC1=O)=N\NC(N)=S (stereo not drawn)	11	4%	4	1%	i	-3%
O=C(N/N=C/c1ccccc1O)C(=O)N1CCCCCC1	-79*	-13%	-88*	4%	i	-33%
CC(C)C1C(=O)N(Cc2cn(CCC3OCCO3)nn2)CCS(=O)(=O)N1Cc1ccc(-c2ccc(Cl)cc2)cc1 (stereo not drawn)	5	-70%	-1	?	?	28µM*
COc1cccc(/C=N/N2C(=O)CSC2=S)c1O	-90*	-4%	-13	-19%	i	1%
O=C1c2ccccc2-c2cc([N+](=O)[O-])c([N+](=O)[O-])cc21	·	-27%	·	?	·	·
CCOC(=O)C1=CCN(S(=O)(=O)c2ccccc2F)C1c1ccccc1 (stereo not drawn)	8	-4%	2	?	?	-14%
COc1cc(=O)n2c(c1C(=O)N(C)Cc1nonc1C)CCN(Cc1cc(F)ccc1F)CC2	·	·	·	·	i	·
COc1ccc(CNC(=O)N2CCc3nc(Nc4cc(OC)c(OC)c(OC)c4)ncc3C2)cc1	-21	-14%	?	3%	i	16%
Cc1nnc2sc(SCC(=O)Nc3ccc(Cl)cc3)nn2c1=O	?	3%	-88*	0%	i	2%
CCC1(C2CCN(C(=O)c3cc(C)cc(C)c3)CC2)NC(=O)N(CCc2scnc2C)C1=O (stereo not drawn)	·	·	·	·	i	·
Cc1cc(SCC(=O)OC/C(O)=C(\C#N)c2nc3ccccc3[nH]2)c(C)cc1Br	-3	-7%	11	2%	i	?
CCN(CC)c1ccc(/C=N/NC(=S)NC)c(O)c1	-90*	-36%	?	?	?	?
CN[C@@H]1[C@@H](O)[C@@H](O[C@@H]2[C@@H](O)[C@H](O[C@H]3O[C@H](CN)[C@@H](O)[C@H](O)[C@@H]3O)[C@@H](N)C[C@@H]2NC(=O)[C@@H](O)CN)OC[C@]1(C)O	·	·	·	·	·	5%
CC(O)CN1C(=O)C(CC(=O)Nc2ccc(Cl)cc2)SC1=Nc1ccccc1 (stereo not drawn)	7	-67%	0	11µM*	?	?
Brc1ccc[n+](CCC2CCCCC2)c1	·	-9%	·	-1%	·	·
CCC(=O)N1CCc2cc(Br)cc(S(=O)(=O)NCCc3cccc(C)c3)c21	·	-17%	·	11µM*	·	·
Cc1ccc(Nc2c(-c3c[nH]c4ccccc34)nc3cc(C)ccn23)cc1	·	-60%	·	?	?	?
O=C(c1cccc(Cl)c1)N1CCC2CC1c1cc(-c3ccccc3)ccc12 (stereo not drawn)	-4	-39%	0	?	i	1%
CN1CCN(C(c2ccccn2)c2cc(Cl)c3cccnc3c2O)CC1 (stereo not drawn)	-89*	-13%	·	?	i	·
CCOc1cccc(/C=N/NC(=O)c2cc(C3CC3)[nH]n2)c1O	-86*	-23%	·	-2%	i	·
CC(NC(=O)c1cc(F)ccc1F)c1nnc2n1CCN(Cc1ccccc1O)CC2 (stereo not drawn)	·	·	·	·	i	·
CN(C)CCN1CCN(c2cccc(Cl)c2)C1=O	·	·	·	·	i	17%
CCN1CCc2c(C#N)c(N3CCOCC3)nc(NCc3ccccc3)c2C1	4	2%	-2	?	i	4%
CCOc1ccccc1NC(=O)Cn1c(=O)n(-c2ccc(C)cc2)c(=O)c2c1cnn2C	·	0%	·	1%	?	-14%
CC[N+]1(C)CCC(O)(/C=C/c2ccccc2)C(C(=O)/C=C/c2ccccc2)C1 (stereo not drawn)	-12	11µM*	12	4µM*	·	?
Cc1nn(-c2ccccc2)c(Cl)c1/C=N/O	2	1%	·	6%	?	·
CC(C)CCNC(=O)c1ccc2c(c1)nc1n2CCCCC1	·	-13%	·	-20%	·	·
CCCCc1ccc(NC(=O)N2CCN(c3cc(C)nc4ccccc34)CC2)c(C)c1	0	-23%	0	?	?	18µM*
